In ChEMBL document CHEMBL4513149, “CO-ADD screening of MMV (CH) - MMV compounds” (2021):
Out of some 23,000 compounds screened, about 30 (0.1%) showed an effect of 50% or more. What follows is part of a selection rich in strong results, with near analogues and random picks from the rest. Measured potencies and affinities stand elsewhere.

tested on: Pseudomonas aeruginosa; settings: Concentration 20 uM; ASSAY_TEST Inhibition of Bacterial Growth; detection method Absorption (OD600); MEDIA CAMHB; plate type 384well; NBS; CORNING #3640; time 18 hr

SMILES	Inhibition
Cl.O=C(Nc1ccc(N2CCNCC2)nc1)c1oc(-c2ccccc2)nc1C(F)(F)F	-17.92%
N=C(N)c1ccc(-c2cc(-c3ccccc3)on2)cc1	13.36%
CC(C)=CCC/C(C)=C\CNCCNC1C2CC3CC(C2)CC1C3 (centres undefined)	27.33%
O=C(c1ccc(F)cc1)N(CCNc1ccccc1)c1ccccc1	12.58%
